Data on 18 molecules can be found in PubChem BioAssay (NCI).

The panel holds about 79,000 compounds, 15% with a hit somewhere; the sample as a whole holds those more often. Activity calls are given as the source filed them. Rule as the data show it: active = growth inhibition above about 70%; inactive = the rest.

The nature of this assay: NCI Yeast Anticancer Drug Screen. Data for the sgs1 mgt1 strain (AID 161).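 Also: 0% = growth of cultures given vehicle only.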 The note with it: S. cerevisiae sgs1 mgt1 strain, at 50.0 µM, stronger effect = higher value. The method, boiled down: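 This yeast growth screen uses a strain with defined DNA-repair lesions; compound-treated growth is compared with vehicle-treated growth.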
In the case of `C=CCCCCCCCCCCCCCCC`, the growth inhibition is -26.2% (inactive). For `CCOc1cc2c(cc1Cc1ccc3c(c1)OCO3)OCO2`, the growth inhibition is -5.6% (inactive).

For `Cc1ccc(S(=O)(=O)C2(NC(=O)C3CC3)CC2)cc1`, the growth inhibition was -26.2% (inactive).

`CCCCCCCCCC(O)CCCC(O)C(O)CCCCCCC(=O)O` (stereo not drawn): the growth inhibition was 22.7% (inactive).

Take `Cc1ccc2[nH]c(=S)[nH]c(=S)c2c1`: the growth inhibition was 13.2% (inactive). With `CC(C)(Cl)C1CCC(CC(Cl)(Cl)Cl)CC1` (stereo not drawn), the growth inhibition is 0.6% (inactive). With `O=C(NCC1CC1)NC(=O)c1ccccc1F`, the growth inhibition was -14.3% (inactive). On to `Cc1ccc(NC(=O)c2ccc(C)c(N)c2)c(C)c1`, for which the growth inhibition was -15.8% (inactive).

For `O=C(C[n+]1ccccc1-c1ccccn1)c1ccc(-c2ccccc2)cc1`, the growth inhibition is 22.4% (inactive). `NCc1ccccc1[N+](=O)[O-]`: the growth inhibition is 3.5% (inactive). Consider `CCOC(=O)C1Cc2ccccc2OC1=O` (stereo not drawn), for which the growth inhibition was 20.4% (inactive).

With `O/N=C1\CC2(N3CCOCC3)CCC1(c1ccccc1)CC2`, the growth inhibition was 54.1% (inactive). With `O=[N+]([O-])c1ccc(Cl)c(C=NC23CC4CC(CC(C4)C2)C3)c1` the figure was -29% (inactive); with `O=c1[nH]cnc2c1ncn2C1CCC(CO)O1` (stereo not drawn), 11.3% (inactive); with `O=C(/C=C/c1ccccc1)CC(=O)c1ccccc1.O=C(/C=C/c1ccccc1)CC(=O)c1ccccc1.[Cu]`, -15.7% (inactive). Take `COc1cc(Cl)ccc1NC(=O)Oc1ccc(-c2ccccc2)cc1Cl`: the growth inhibition was 99.5% (active).

Consider `S=c1sc2c(Cl)ncnc2n1-c1ccccc1`, for which the growth inhibition was 13.2% (inactive). As to `CCCOC(=O)C(OC(=O)c1ccccc1)C(OC(=O)c1ccccc1)C(=O)OCCC` (stereo not drawn), the growth inhibition was -8% (inactive).
